Results as given in PubChem BioAssay (EPA / NIEHS).
Active and inactive are the calls of the source. The calls were made as follows: active = hit-call score of the fitted dose curve at least 0.9, where 1 is the maximum; inactive = score below 0.9.

test: APR_HepG2_CellLoss_24hr: Apredica 24-hour HepG2 Assay for Cell Loss (AID 2282908); conditions: high-content imaging;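 as to AC50: fit in both directions so a hit may be cell loss or gain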
Experimental: APR_HepG2_24hr is a cell-based, multiplexed-readout assay that uses HepG2, a human liver cell line, with measurements taken at 24 hours after chemical dosing in a 384-well plate.APR_HepG2_CellLoss_24hr is one of 10 assay component(s) measured or calculated from the APR_HepG2_24hr assay. It is designed to make measurements of cell number, a form of viability reporter, as detected with fluorescence intensity signals by HCS Fluorescent Imaging technology.Data from the assay component APR_HepG2_CellLoss_24hr was analyzed into 1 assay endpoint. This assay endpoint, APR_HepG2_CellLoss_24hr, was analyzed with bidirectional fitting relative to DMSO as the negative control and baseline of activity. Using a type of viability reporter, measures of all nuclear dna for gain or loss-of-signal activity can be used to understand the viability at the cellular-level. Furthermore, this assay endpoint can be referred to as a secondary readout, because this assay has produced multiple assay endpoints where this one serves a viability function. To generalize the intended target to other relatable targets, this assay endpoint is annotated to the cell cycle intended target family, where the subfamily is proliferation.
Cells were treated with dimethyl sulfoxide (DMSO) as a solvent control at a final concentration of 0.5% v/v or with compounds in DMSO with a resulting final DMSO concentration of 0.5% v/v. Compound treatment was done at concentrations of 0.39, 0.78, 1.56, 3.12, 6.24, 12.5, 25, 50, 100, and 200 uM in duplicate on each plate. Cells were treated with compounds for 1, 24, or 72 hr. Carbonyl […] m-chloro-phenylhydrazone (CCCP) and taxol were used as positive controls for mitochondrial function and cytoskeletal stability, respectively; DMSO served as the negative control for this experiment. Cells were fixed by the direct addition of 50 uL formaldehyde in Hank's Balanced Salt Solution (HBSS) to a final concentration of 3.7%. After incubation in the fixation medium for 30 min at room temperature (293-298 K), cells were rinsed twice with HBSS and treated with cell permeabilization buffer (16 uL of 0.5% Triton X-100) for 10 min at room temperature (293-298 K) before labeling. For mitochondrial membrane potential and mitochondrial measurements, pre-fixed cells were incubated with 50 uL of MitoTracker Red CMXRos (Invitrogen) at a concentration of 250 nM for 30 min before fixation. In the remaining cases, post-fixed cells were labeled by incubation with a multiplexed mixture of primary antibodies in HBSS for 60 min at room temperature (293-298 K) to detect immunoreactivity of c-Jun (1:500), phospho-histone H3 (1:100), phospho-histone H2A.x (1:200), p53 (1:400), alpha-tubulin (1:200) and Hoechst 33342 (2 ug/mL). Cells were labeled for multiplexed imaging on two separate plates: a) Hoechst 33342, MitoTracker Red, phospho-histone H3, and alpha-tubulin, and b) Hoechst 33342, phospho-histone H2A.x, and c-Jun. A final rinse with HBSS (50 uL) was performed before analysis. The primary and secondary antibodies for the proteins were phospho-histone H3 (rabbit anti-phospho-histone H3 and FITC-donkey anti-rabbit IgG), phospho-histone H2A.x (mouse anti-phospho-histone H2A.x and FITC-donkey anti-mouse IgG), c-Jun (rabbit anti-phospho-c-Jun and Cy3-donkey anti-rabbit IgG), p53 (sheep anti-p53 and Cy5-donkey anti-sheep IgG), alpha-tubulin (mouse anti-alpha-tubulin and Cy5-donkey anti-mouse IgG). These antibodies are available as the CellCiphr HepG2 assay kit (Millipore).Digital images of each well were captured using a Cellomics ArrayScan VTI (Thermo Scientific Cellomics) (0.8 NA objective, 0.63x optical coupler, and XF-93 filter set) at 20x magnification. The images were acquired using the autofocus feature of the ArrayScan instrument, which entails the following steps. First, the camera focuses on channel 1 (Hoechst 33342), where nuclei are identified. Second, a Z offset of 1 um is used for capturing mitochondria (MitoTracker Red). […]

SMILES | AC50 | outcome
CCc1cc(SCc2sc(-c3ccc(C(F)(F)F)cc3)nc2CN2CCN(c3ccc(OC)cc3)CC2)ccc1OCC(=O)O | 49.7 µM (active) | –
C1=CCCC=CCCC=CCC1 | – | inactive
CCOCCOCCOCCO | – | inactive
O=c1[nH]c2ccc(S(=O)CCN3CCC(Cc4ccc(F)cc4)CC3)cc2o1 (stereo not given) | – | inactive
Nc1ccc(Nc2ccccc2)cc1 | – | inactive
C[C@](N)(Cc1ccc(O)c(O)c1)C(=O)O | – | inactive
COC(=O)c1c(Cl)c(Cl)c(C(=O)OC)c(Cl)c1Cl | – | inactive
CC/C(=C\C(=N/O)C(N)=O)C(C)[N+](=O)[O-] (stereo not given) | – | inactive
CC(C)=CCC/C(C)=C\CO | – | inactive
CCOc1cccc(-n2cc(C(=O)N3CCN(c4cc(C(=O)O)c5ccccc5c4)CC3)nc2-c2ccc(C)cc2)c1 | 88.3 µM (active) | –
CCCCCCCCCCCCCCCO | – | inactive
CCn1nc(Cc2ccccc2)cc1C1CCN(C[C@H]2C[C@H](N(C)[C@@H](C(=O)O)C(C)C)C[C@@H]2c2cccc(F)c2)CC1 | – | inactive
CC(C)CC(C)(O)C#CC(C)(O)CC(C)C (stereo not given) | – | inactive
COc1cccc(-c2ccc(/C=C\CN3CCCCCC3)cc2Cl)c1 | 74.8 µM (active) | –
CC[C@H]1CC[C@H](NCc2cc3c(cc2OC)[C@H]2C[C@H]2C(=O)N3C)[C@H](c2ccccc2)N1 | – | inactive
CCOC(=O)CC(CC(=O)OCC)(OC(C)=O)C(=O)OCC | – | inactive
CC(=O)c1ccc2c(c1)[C@H](NC(=O)c1ccc(F)cc1)[C@@H](O)C(C)(C)O2 | – | inactive
CCCN(C1CCN(C(=O)C2CCNCC2)CC1)[C@@H]1CCc2ccc(OC)cc2C1 | 100 µM (active) | –
COc1ccc2sc(C(=O)Nc3nnn[nH]3)c(OC(C)C)c2c1 | – | inactive
O=C1CCC(N2C(=O)c3ccccc3C2=O)C(=O)N1 (stereo not given) | – | inactive

SMILES | AC50 | outcome
CC(C)c1cccc(C(C)C)c1N1C(=O)c2ccc(O)cc2C1=O | 87.5 µM (active) | –
O=C1CCCCCN1 | – | inactive
COCCOc1cc2cc(C(=O)NC3CCN(C(C)C)CC3)n(CC(=O)Nc3ccc(Cl)cn3)c2cn1 | 74 µM (active) | –
Clc1nc(Cl)c(Cl)c(Cl)c1Cl | 45 µM (active) | –
COC(=O)CC(=O)OC | – | inactive
C1N2CN3CN1CN(C2)C3 | – | inactive
C=CC(=C)CCC=C(C)C | – | inactive
Cc1ccc(O)cc1 | – | inactive
CCOC(=O)c1ccc(C2CCC(NC[C@H](O)COc3ccc(O)c(NS(C)(=O)=O)c3)CC2)cc1 (stereo not given in full) | 32.3 µM (active) | –
O=c1n(CC2CO2)c(=O)n(CC2CO2)c(=O)n1CC1CO1 (stereo not given) | 1.8 µM (active) | –
NC(=O)NO | – | inactive
CC1(C)C(=O)N(Br)C(=O)N1Br | – | inactive
O=C(NS(=O)(=O)/C=C/c1ccccc1)c1ccc(F)cc1Cl | – | inactive
Fc1ccccc1[C@@H](F)COC1CCC(Nc2ncnc3[nH]ncc23)CC1 (stereo not given in full) | 52.4 µM (active) | –
C=CCCCCCCCCC(=O)O | – | inactive
CCCC(=O)OCC | – | inactive
Cn1c(=O)cc(Oc2ccc(F)cc2F)c2cnc(NCC(C)(C)O)nc21 | – | inactive
CNS(=O)(=O)c1cc(C(=O)N2CCC(CCN3C4CCC3CC(n3c(C)nc5ccccc53)C4)(c3cccc(F)c3)CC2)c(Cl)cc1F (stereo not given) | 62.9 µM (active) | –
CC(=O)OC[C@H]1O[C@@](COC(C)=O)(O[C@H]2O[C@H](COC(C)=O)[C@@H](OC(C)=O)[C@H](OC(C)=O)[C@H]2OC(C)=O)[C@@H](OC(C)=O)[C@@H]1OC(C)=O | – | inactive
CC(=O)OCCC(C)C | – | inactive
